Assay outcomes as filed in PubChem BioAssay.
Only some compounds are listed: those with a hit (about 2.4% of all), similar ones and a draw of the others.
M1 PAM parental: M1 PAM counterscreen hit in parental CHO-K1 cells; 0.02% of 360,000 active; ATP EC20, Fluo-8 calcium fluorescence; 0% at ATP EC20, 100% at ATP max; AID 602247; activation, % at 3 µM;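 active = activation above the run cutoff, the mean activation of all test compounds plus 3 SD, cut at about 40% in these data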;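 also: peak over basal fluorescence ratio in a 140 s read after ATP addition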
CHRM1 agonist: human M1 muscarinic receptor agonism. P11229. CHO-K1 hM1, Fluo-8 calcium fluorescence, agonist mode; 0% DMSO, 100% acetylcholine EC100. activation, % at 3 µM. 0.33% of 360,000 active. AID 588814;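 active = activation above the run's mean compound activation plus 3 SD, cut at about 16% in these data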;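 also: peak over basal fluorescence ratio within a 140 s kinetic read after compound addition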
Target sequence (P11229 whole entry, looked up): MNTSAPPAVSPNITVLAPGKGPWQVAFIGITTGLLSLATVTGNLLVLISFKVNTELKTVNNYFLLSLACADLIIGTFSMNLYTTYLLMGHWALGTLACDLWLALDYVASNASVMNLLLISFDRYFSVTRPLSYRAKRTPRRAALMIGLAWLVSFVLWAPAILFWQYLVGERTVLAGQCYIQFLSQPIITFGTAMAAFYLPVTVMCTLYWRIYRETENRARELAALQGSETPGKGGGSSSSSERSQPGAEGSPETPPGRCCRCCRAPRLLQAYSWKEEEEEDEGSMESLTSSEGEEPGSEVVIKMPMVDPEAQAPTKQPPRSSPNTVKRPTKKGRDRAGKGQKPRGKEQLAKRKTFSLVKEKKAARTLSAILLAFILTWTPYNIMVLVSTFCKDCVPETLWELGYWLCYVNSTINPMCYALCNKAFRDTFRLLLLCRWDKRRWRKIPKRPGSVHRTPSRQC
M1 antag: antagonists of human M1 muscarinic receptor | CHO-K1 hM1, Fluo-8 calcium fluorescence, ACh EC80 antagonist | inhibition, % at 3 µM | 1.3% of 360,000 active;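 active = percent inhibition above its own plate's cutoff, namely the mean of that plate's compound wells plus 3 SD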;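 also: peak over basal fluorescence ratio during 140 s after agonist addition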
CHO-K1 Ca antag: counter-screen for M1 antagonists: effect in parental CHO-K1 cells; inhibition, % at 3 µM; 0.6% of 360,000 active; ATP-induced calcium, Fluo-8 fluorescence;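 active = inhibition above a per-plate cutoff, the plate's mean sample inhibition plus 3 SD, cut at about 24% in these data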
CHRM1 PAM: positive allosteric modulators of human M1 muscarinic receptor | activation, % at 3 µM | 0.088% of 360,000 active | P11229 | CHO-K1 hM1, Fluo-8 calcium fluorescence, ACh EC20; 0% = ACh EC20, 100% = maximal ACh | AID 588819; in the data active = activation above about 19%, passing the limit was not always enough
M1 ag parental: M1 agonist counterscreen hit in parental CHO-K1 cells; Fluo-8 calcium fluorescence; scaled to maximal ATP response, vehicle zero; activation, % at 3 µM; 0.48% of 360,000 active; AID 602248; in the data active = activation above about 15%;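 also: untransfected CHO-K1 host cells lacking M1 receptor as counterscreen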
A number is an active result; - = inactive.

SMILES | M1 PAM parental | CHRM1 agonist | M1 antag | CHO-K1 Ca antag | CHRM1 PAM | M1 ag parental
COc1ccccc1OC(C)C(=O)N1CCc2ccccc21 (configuration not stated) | - | - | - | - | - | -
O=C(N/N=C/c1cc([N+](=O)[O-])c(N2CCOCC2)cc1N1CCOCC1)c1cccnc1 | - | - | - | - | - | 21
CC(C(=O)Nc1ccc(S(=O)(=O)N2CCCC2)cc1)N1CCCC(C(N)=O)C1 (configuration not stated) | - | - | 38 | - | - | -
Cc1cc(C)[n+](-c2ccc(C(C)C)cc2)c2[nH]c(=O)[nH]c(=O)c12 | - | - | 55.1 | - | - | -
O=C(CCc1nnc2ccc(N3CCC4(CC3)OCCO4)nn12)Nc1cc(F)ccc1F | - | - | - | - | - | -
CN1CCN(c2ccc([N+](=O)[O-])cc2C(=O)c2ccc(Br)cc2)CC1 | - | - | 21 | - | - | -
CC(C)(C)NC(=S)NNC(=O)[C@H]1C[C@@H]1c1ccccc1 | - | - | - | - | - | -
Cc1ccc2nc(SCC(=O)c3ccc(O)cc3O)[nH]c2c1 | - | - | - | - | - | -
CN(CC(=O)NC1CCN(Cc2ccccc2)CC1)S(=O)(=O)c1ccc(Cl)cc1 | - | - | - | - | - | -
O=C(O)CCC(=O)Nc1sc2c(c1C(=O)Nc1cccc3ccccc13)CCCCC2 | - | - | - | - | - | -
Cc1ccc(NC(=O)NNC(=O)COc2ccc([N+](=O)[O-])cc2)cc1C | - | - | - | - | - | -
O=C(COC(=O)CNC(=O)c1ccco1)Nc1ccccc1OC(F)F | - | - | - | - | - | -
CCC1CCCCN1CCNS(=O)(=O)c1ccc2c(c1)oc(=O)n2C (configuration not stated) | - | - | 50 | - | - | -
O=C(O)c1cccc([N+](=O)[O-])c1C(=O)Nc1cccc2ccccc12 | - | - | - | 24 | - | -
COc1ccc(S(=O)(=O)N(C)C[C@H]2Oc3ccc(NC(=O)CCC(F)(F)F)cc3C(=O)N([C@H](C)CO)C[C@@H]2C)cc1 | - | - | - | - | - | -
CC1(C)N=C(N)N=C(N)N1c1ccc(Oc2ccc(Cl)cc2)c(Cl)c1 | - | - | 55 | - | - | -
COc1ccc(CC(=O)NC(C)c2nnc(SCCC(=O)Nc3ccccc3)n2C)cc1 (configuration not stated) | - | - | - | - | - | -
Nc1cc(S(=O)(=O)N2CCOCC2)ccc1Oc1cccc(Br)c1 | - | - | - | 24.0 | - | -
CCOC(=O)CC1C(=O)NCCN1c1nc2ccc(C)cn2c(=O)c1/C=C1\SC(=S)N(CC(C)C)C1=O (configuration not stated) | - | - | - | - | - | -
CN(C(=O)COC(=O)C1CCN(S(=O)(=O)c2ccc3c(c2)OCCO3)CC1)C1CCCCC1 | - | - | - | 26.5 | - | -
CC(c1ccc(O)cc1)(c1ccc(O)cc1)c1ccc(CCBr)cc1 | - | - | - | - | - | 18
Cc1cc[n+](CC(=O)c2cc3ccccc3oc2=O)cc1 | - | - | 59 | - | - | -
CCC(=O)c1ccc(OCC(O)CNCCc2ccc(Cl)cc2)cc1 (configuration not stated) | - | - | - | - | - | 15
C(=C\c1ccccc1)/CN1CCN(C(c2cccs2)c2nnnn2-c2ccc3c(c2)OCCO3)CC1 (configuration not stated) | - | - | 90.0 | - | - | -
CC(=O)c1cccc(NC(=O)CNC(=O)Cc2cccc3ccccc23)c1 | - | - | - | - | - | -
SMILES | M1 PAM parental | CHRM1 agonist | M1 antag | CHO-K1 Ca antag | CHRM1 PAM | M1 ag parental
Cc1cc(NC(=O)c2ccc(N(C)S(=O)(=O)c3ccccc3)cc2)no1 | - | - | - | - | - | 17
COC(=O)c1ccc(NC(=O)c2ccc3c(c2)C(=O)N(C)C3=O)cc1 | - | - | - | - | - | -
CCCN(Cc1ccc(N(CC)CC)cc1)CC1CC1 | - | - | 52 | - | - | -
COc1ccccc1OCCC(=O)Nc1ccc2c(c1)OCO2 | - | - | - | - | - | -
O=C(Oc1ccc2c(c1)O/C(=C\c1ccncc1)C2=O)c1cccs1 | - | - | - | - | - | -
COc1cccc(C(=O)Nc2ccc(N3CCN(Cc4ccccc4)CC3)cc2)c1 | - | - | - | - | - | -
CCOC(=O)c1c(C)[nH]c(C(=O)COC(=O)COc2ccc(OC)cc2)c1C | - | - | - | - | - | 16.2
CC(C)(C)c1ccc(OCC(=O)N2CCCCCC2)c(Br)c1 | - | - | - | - | - | -
Brc1ccc(C2=CC(c3cccs3)n3ncnc3N2)cc1 (configuration not stated) | - | 28 | - | - | - | 33
CC(C)N(C(=O)COC(=O)c1cccc(C(=O)OCC(=O)N(C(C)C)C(C)C)n1)C(C)C | - | - | - | - | - | -
Cc1ccc(NC2=NCC(=O)N2CCc2ccccc2)cc1C | - | - | - | - | - | -
CCOC(=O)c1ccc(NC(=S)N2CCSC2c2ccc(Br)cc2)cc1 (configuration not stated) | - | 33.7 | 33.5 | - | - | -
CC(C)Oc1ccccc1OCCN(C)C | - | - | - | - | - | -
CCOC(=O)COc1ccc2c(c1)C(=O)CC(C)(c1cccnc1)O2 (configuration not stated) | - | - | - | - | - | 15
CCC(C)NC(=O)c1ccc(CN2CCc3ccccc3C2)cc1 (configuration not stated) | - | - | 65 | - | - | -
CN(C)c1cc[n+](Cc2c(Cl)cccc2Cl)cc1 | - | - | 79.8 | - | - | -
Cc1cc(/C=C2\SC(=S)N(Cc3ccco3)C2=O)c(C)n1-c1cccnc1 | - | - | - | - | - | -
CCCCOC(=O)c1cc(=O)[nH]c2ccc(C)cc12 | - | - | - | - | - | -
COC(=O)c1ccc(/C=N/OCC(=O)NC2CCCC(C)C2C)cc1 (configuration not stated) | - | - | 31 | - | - | -
Cc1cccc(N2CCN(C(=O)C3CCN(S(=O)(=O)c4cccc5cccnc45)CC3)CC2C)c1 (configuration not stated) | - | - | - | - | - | -
Cc1coc2c(C)c3oc(=O)c(CCC(=O)NCc4ccccn4)c(C)c3cc12 | - | - | - | - | - | -
CCCCOc1ccc(C2=CSC3=NCCN23)cc1[N+](=O)[O-] | - | - | 59 | - | - | -
CCc1ccc(N(C(=O)CNC(=O)c2ccco2)C(C(=O)NCC2CCCO2)c2ccccc2)cc1 (configuration not stated) | - | - | - | - | - | -
COC(=O)c1c(C(=O)OC)c(-c2ccccc2)n2c1CS(=O)(=O)C2 | - | - | - | 26 | - | -
Cc1ccc(S(=O)(=O)N2CCN(C(=O)COC(=O)c3ccc(O)cc3)CC2)c(C)c1 | - | - | 30 | 27 | - | -
CC1CCCC(C)N1C(=O)c1ccc(S(=O)(=O)NCc2ccco2)cc1 (configuration not stated) | - | - | - | - | - | 19.0
O=C(CSc1nc2ccccc2s1)NC1CCCC1 | - | - | - | - | - | -
